Where “and” joins values, the source holds several entries; their conditions need not be identical. Equal values may be shown once. Unmarked numbers belong to inactive results. Calls of active or inactive are those of the source.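 How the source made its calls, unless noted: active means mean inhibition over 43.08%, the solvent-only control mean plus 3 SD; inactive means the rest.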
Key:
[1] = molecular target: Nuclear receptor coactivator 3 (Homo sapiens) (UniProt Q9Y6Q9); experiment: SRC3 coactivator transcriptional activity inhibitors, confirmation, cell-based, luminescence, quadruplicate (AID 588792); conditions: HEK293 GAL4-SRC3 luciferase reporter, at 3.6 µM, hits give high values;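 further: 0% = DMSO treated cells and 100% = gossypol at 36 µM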
[2] = test system: transactivating tegument protein VP16 (Human herpesvirus 1), Gal4-VP16 luciferase reporter; experiment: VP16 transactivation inhibitors, counter-screen for SRC3 inhibitor project, cell-based, luminescence, high throughput (AID 588794; in the data active means inhibition above about 30%); conditions: mammalian cells, VP16-driven luciferase reporter luminescence; at 3.6 µM; hits give high values
[3] = molecular target: Nuclear receptor coactivator 1 (Homo sapiens) (UniProt Q15788); experiment: SRC1 coactivator transcriptional activity inhibitors, confirmation, cell-based, luminescence, quadruplicate (AID 588820;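 active means mean inhibition above 46.68%, the untreated control wells mean plus 3 SD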;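 further: 0% = DMSO wells and 100% = gossypol 36 µM treated wells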); conditions: HEK293 GAL4-SRC1 luciferase reporter, at 3.6 µM, hits give high values
[4] = VP16 transactivation inhibitors, counter-screen for SRC1 inhibitor project, cell-based, luminescence, high throughput (AID 588824; in the data active means inhibition above about 25%); conditions: cell-based VP16 transactivation luciferase luminescence; at 3.6 µM; hits give high values
[5] = molecular target: Nuclear receptor subfamily 5 group A member 2 (Homo sapiens) (UniProt O00482); experiment: LRH-1 (NR5A2) inverse agonists, retest, confirmation, cell-based, luminescence (AID 651613; in the data active means inhibition above about 42%;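 further: HEK293T cells co-transfected with LRH-1 and StAR promoter luciferase reporter; 0% = vehicle wells and 100% = parental cells lacking receptor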); conditions: cell-based LRH-1 luciferase reporter, inverse agonism; at 3.6 µM; hits give high values
[6] = molecular target: Steroidogenic factor 1 (Homo sapiens) (UniProt Q13285); experiment: SF1 (NR5A1) inverse agonists, counter-screen for LRH-1 inverse agonist project, cell-based, luminescence, high throughput (AID 651614; in the data active means inhibition above about 44%;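 further: cells cotransfected with StAR promoter reporter and SF1 expression vector; 0% = vehicle on cells with receptor and 100% = vehicle on cells lacking receptor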); conditions: cell-based SF1 luciferase reporter, at 3.6 µM, hits give high values
[7] = test system: transactivating tegument protein VP16 (Human herpesvirus 1); experiment: VP16 transactivation reporter inhibitors, counter-screen for SRC2 inhibitor project, cell-based, luminescence, single concentration (AID 652007; in the data active means inhibition above about 36%); conditions: cell-based VP16 transactivation luciferase reporter, at 8.9 µM, hits give high values
[8] = molecular target: Nuclear receptor coactivator 2 (Homo sapiens) (UniProt Q15596); experiment: SRC2 coactivator transcriptional activity inhibitors, confirmation, cell-based, luminescence, HEK293, triplicate (AID 652008;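 active means mean inhibition above 46.5%, the solvent-only control mean plus 3 SD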;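 further: 0% = DMSO-treated cells and 100% = Gossypol at 36 µM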); conditions: HEK293 GAL4-SRC2 luciferase reporter, at 8.9 µM, hits give high values
[9] = StAR promoter reporter inhibitors, counter-screen for LRH-1 inverse agonist project, cell-based, luminescence, high throughput (AID 651611; in the data active means inhibition above about 28%); conditions: StAR promoter luciferase reporter counterscreen, at 3.6 µM, hits give high values
[10] = VP16 transactivation reporter inhibitors, counter-screen for LRH-1 inverse agonist project, cell-based, luminescence, high throughput (AID 651615; in the data active means inhibition above about 33%); conditions: Gal4-VP16 luciferase reporter cells, at 3.6 µM, hits give high values

Sequence of Nuclear receptor coactivator 3 (Homo sapiens) (Q9Y6Q9 whole entry, looked up, the tested form may be a part): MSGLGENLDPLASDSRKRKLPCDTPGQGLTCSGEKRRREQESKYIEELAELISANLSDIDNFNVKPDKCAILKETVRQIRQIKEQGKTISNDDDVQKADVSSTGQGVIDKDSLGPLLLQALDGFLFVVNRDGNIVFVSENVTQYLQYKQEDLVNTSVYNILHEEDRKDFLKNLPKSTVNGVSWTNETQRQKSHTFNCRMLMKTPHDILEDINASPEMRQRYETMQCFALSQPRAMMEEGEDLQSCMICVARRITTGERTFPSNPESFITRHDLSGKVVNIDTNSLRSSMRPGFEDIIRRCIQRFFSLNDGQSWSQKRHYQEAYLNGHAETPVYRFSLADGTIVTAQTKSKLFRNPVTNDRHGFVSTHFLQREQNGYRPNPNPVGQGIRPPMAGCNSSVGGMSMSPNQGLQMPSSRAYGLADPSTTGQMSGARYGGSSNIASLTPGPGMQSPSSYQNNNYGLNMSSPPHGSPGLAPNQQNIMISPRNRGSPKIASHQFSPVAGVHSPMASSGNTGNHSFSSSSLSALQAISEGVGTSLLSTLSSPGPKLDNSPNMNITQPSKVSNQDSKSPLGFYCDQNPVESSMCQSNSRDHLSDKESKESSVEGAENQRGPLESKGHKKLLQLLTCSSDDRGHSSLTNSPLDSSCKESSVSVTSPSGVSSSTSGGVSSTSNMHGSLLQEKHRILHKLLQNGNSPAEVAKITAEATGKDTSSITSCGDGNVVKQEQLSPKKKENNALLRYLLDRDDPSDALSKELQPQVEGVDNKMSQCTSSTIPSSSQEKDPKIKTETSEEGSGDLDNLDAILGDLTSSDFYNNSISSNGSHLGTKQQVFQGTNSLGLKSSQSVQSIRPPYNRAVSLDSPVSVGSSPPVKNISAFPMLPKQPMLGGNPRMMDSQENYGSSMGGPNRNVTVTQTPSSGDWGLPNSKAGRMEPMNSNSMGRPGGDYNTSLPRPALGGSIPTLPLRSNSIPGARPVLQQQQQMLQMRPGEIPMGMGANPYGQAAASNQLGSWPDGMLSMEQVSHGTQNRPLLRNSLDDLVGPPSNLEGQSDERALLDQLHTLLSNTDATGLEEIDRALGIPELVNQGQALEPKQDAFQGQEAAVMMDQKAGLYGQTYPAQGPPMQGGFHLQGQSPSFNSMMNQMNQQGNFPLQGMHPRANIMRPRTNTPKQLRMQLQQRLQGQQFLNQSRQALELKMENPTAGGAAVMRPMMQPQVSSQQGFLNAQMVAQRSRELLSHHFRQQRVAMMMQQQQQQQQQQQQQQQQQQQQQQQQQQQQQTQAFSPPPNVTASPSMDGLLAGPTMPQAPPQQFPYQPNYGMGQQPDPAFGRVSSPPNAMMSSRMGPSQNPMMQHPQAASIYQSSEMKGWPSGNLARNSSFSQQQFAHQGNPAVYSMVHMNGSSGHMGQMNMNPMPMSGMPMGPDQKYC
Sequence of Steroidogenic factor 1 (Homo sapiens) (Q13285 whole entry, looked up): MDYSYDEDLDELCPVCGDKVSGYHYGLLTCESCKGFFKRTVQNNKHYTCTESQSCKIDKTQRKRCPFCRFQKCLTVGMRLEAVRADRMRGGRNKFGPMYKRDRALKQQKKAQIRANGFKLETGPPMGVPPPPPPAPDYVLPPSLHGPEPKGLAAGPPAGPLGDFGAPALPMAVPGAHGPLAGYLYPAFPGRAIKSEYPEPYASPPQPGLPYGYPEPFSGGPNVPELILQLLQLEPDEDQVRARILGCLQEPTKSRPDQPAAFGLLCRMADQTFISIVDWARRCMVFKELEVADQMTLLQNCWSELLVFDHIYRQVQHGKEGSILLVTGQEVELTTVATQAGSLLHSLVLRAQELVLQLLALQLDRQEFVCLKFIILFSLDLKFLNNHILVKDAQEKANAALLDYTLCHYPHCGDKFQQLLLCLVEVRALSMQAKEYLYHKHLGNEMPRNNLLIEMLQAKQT
Sequence of Nuclear receptor coactivator 2 (Homo sapiens) (Q15596 whole entry, looked up, the tested form may be a part): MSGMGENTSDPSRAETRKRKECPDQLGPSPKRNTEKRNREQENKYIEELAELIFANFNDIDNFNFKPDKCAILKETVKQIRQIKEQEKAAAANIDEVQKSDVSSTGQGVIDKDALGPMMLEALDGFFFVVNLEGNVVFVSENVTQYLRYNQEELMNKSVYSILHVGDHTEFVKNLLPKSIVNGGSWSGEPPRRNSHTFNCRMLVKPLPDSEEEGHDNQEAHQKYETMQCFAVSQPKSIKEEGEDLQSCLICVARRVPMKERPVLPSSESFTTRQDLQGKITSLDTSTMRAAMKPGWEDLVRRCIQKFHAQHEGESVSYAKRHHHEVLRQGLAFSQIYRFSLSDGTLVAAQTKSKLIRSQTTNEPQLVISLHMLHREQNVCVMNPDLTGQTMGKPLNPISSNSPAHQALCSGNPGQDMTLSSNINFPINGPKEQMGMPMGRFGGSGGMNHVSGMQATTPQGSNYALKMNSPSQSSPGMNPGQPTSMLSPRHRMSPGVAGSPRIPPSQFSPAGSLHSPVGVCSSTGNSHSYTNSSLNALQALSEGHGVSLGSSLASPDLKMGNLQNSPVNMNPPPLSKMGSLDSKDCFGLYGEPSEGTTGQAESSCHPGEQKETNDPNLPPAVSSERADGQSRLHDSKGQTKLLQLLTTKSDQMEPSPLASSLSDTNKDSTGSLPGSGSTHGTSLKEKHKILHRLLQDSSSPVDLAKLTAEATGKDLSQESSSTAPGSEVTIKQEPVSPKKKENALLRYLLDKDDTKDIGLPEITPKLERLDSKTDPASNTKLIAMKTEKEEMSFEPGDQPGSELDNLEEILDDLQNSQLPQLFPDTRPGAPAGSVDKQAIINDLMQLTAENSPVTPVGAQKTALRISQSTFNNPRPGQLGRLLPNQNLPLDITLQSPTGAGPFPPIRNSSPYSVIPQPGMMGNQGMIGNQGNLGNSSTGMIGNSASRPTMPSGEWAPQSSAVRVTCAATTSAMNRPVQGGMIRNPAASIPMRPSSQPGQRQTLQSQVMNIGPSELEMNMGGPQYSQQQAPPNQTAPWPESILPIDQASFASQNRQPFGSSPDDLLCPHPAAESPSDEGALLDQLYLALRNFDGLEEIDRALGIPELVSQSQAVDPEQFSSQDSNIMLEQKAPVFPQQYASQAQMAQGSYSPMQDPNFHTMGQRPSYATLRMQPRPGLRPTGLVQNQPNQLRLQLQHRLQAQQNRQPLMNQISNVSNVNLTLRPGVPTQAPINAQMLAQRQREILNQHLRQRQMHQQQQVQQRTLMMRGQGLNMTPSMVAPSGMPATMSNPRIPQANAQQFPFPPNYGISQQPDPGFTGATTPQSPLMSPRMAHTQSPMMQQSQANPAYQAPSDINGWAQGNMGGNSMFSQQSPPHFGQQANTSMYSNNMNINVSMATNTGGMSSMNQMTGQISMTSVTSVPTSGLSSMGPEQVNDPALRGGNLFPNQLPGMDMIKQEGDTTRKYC
Sequence of Nuclear receptor coactivator 1 (Homo sapiens) (Q15788 whole entry, looked up, the tested form may be a part): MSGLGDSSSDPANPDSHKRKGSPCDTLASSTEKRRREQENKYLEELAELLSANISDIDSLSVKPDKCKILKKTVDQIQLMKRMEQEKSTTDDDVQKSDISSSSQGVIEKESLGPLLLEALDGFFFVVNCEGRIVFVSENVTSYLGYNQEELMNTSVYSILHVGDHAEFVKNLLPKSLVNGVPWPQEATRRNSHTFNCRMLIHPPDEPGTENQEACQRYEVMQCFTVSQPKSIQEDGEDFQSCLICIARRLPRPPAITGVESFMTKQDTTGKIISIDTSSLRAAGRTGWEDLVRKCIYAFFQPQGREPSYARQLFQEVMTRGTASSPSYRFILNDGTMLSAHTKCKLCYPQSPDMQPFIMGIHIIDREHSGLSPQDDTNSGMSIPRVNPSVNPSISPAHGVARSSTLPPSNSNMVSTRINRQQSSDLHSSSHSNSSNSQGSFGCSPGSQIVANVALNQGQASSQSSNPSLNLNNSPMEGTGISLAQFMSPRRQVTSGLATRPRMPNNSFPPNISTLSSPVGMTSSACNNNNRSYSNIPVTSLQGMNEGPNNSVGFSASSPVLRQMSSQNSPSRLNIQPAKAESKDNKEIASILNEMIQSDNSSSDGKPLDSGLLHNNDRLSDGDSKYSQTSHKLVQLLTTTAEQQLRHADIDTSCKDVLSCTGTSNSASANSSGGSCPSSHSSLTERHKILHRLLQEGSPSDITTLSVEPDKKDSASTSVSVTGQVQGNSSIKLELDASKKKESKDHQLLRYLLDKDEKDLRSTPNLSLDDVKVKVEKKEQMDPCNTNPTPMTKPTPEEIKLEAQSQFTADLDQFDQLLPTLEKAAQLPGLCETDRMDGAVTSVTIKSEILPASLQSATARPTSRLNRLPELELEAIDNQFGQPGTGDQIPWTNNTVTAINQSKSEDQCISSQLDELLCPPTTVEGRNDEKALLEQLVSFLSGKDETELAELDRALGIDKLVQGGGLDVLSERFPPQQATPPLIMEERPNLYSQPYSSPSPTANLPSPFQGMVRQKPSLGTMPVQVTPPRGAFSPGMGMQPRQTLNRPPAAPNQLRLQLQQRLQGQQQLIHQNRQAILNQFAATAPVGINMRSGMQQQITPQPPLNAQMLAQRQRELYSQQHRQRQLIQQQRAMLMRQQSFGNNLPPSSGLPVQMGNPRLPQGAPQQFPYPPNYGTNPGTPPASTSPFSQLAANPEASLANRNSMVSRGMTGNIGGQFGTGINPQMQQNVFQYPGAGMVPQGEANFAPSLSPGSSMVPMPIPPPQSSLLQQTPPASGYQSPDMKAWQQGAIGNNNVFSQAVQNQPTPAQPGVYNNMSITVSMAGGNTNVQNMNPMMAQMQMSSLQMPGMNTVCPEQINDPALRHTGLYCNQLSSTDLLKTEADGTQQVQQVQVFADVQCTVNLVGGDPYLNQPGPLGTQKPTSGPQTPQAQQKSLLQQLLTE

**Q.** Which results are given for C[C@H]1C[C@@H](C)C(=O)[C@@H]([C@H](O)CC2CC(=O)NC(=O)C2)C1?
**A.** inhibition [1]: 96.7% (active); inhibition [2]: 92.3% (active); inhibition [3]: 82.3% (active); inhibition [4]: 91.3% (active); inhibition [5]: 110% (active); inhibition [6]: 97.9% (active); inhibition [7]: 63.2% (active); inhibition [8]: 62.9% (active)

**Q.** Which inhibition [1] does the source give for CC(=O)OC1CC2(O)C3CCC4CC(O)CCC4(C)C3CCC2(C)C1C1=CC(=O)OC1 (stereo not drawn) here?
**A.** 95.9% (active)

**Q.** What about the inhibition [2] of the same molecule?
**A.** 84.3% (active)

**Q.** And the inhibition [3]?
**A.** 71.4% (active)

**Q.** What about the inhibition [4] of the same molecule?
**A.** 83.3% (active)

**Q.** What about the inhibition [9] of the same molecule?
**A.** 96.5% (active)

**Q.** And the inhibition [5]?
**A.** 111% (active)

**Q.** What about the inhibition [6] of the same molecule?
**A.** 98.7% (active)

**Q.** What about the inhibition [10] of the same molecule?
**A.** 91.9% (active)

**Q.** And the inhibition [7]?
**A.** 65.2% (active)

**Q.** And the inhibition [8]?
**A.** 45.1%

**Q.** What does the source list for COc1ccc2c(c1)[nH]c1c(C)nccc12?
**A.** inhibition [1]: 79% (active); inhibition [2]: 48.6% (active); inhibition [3]: 63.4% (active); inhibition [4]: 51.4% (active); inhibition [7]: 9.1%; inhibition [8]: 42.9%

**Q.** With COc1ccc(C[C@H]2NC[C@H](O)[C@H]2OC(C)=O)cc1 as the molecule, how does the inhibition [1] read?
**A.** 98.9% (active)

**Q.** What about the inhibition [2] of the same molecule?
**A.** 97.4% (active)

**Q.** What about the inhibition [3] of the same molecule?
**A.** 96% (active)

**Q.** What about the inhibition [4] of the same molecule?
**A.** 96.7% (active)

**Q.** What about the inhibition [9] of the same molecule?
**A.** 94.4% (active)

**Q.** What about the inhibition [5] of the same molecule?
**A.** 110% (active)

**Q.** What about the inhibition [6] of the same molecule?
**A.** 97.7% (active)

**Q.** What about the inhibition [10] of the same molecule?
**A.** 95.9% (active)

**Q.** And the inhibition [7]?
**A.** 79.2% (active)

**Q.** And the inhibition [8]?
**A.** 78.6% (active)

**Q.** What does the source list for CC1CCOC(=O)C=CC=CC(=O)OC2CC3OC4C5OC5(C)C(O)CC4(COC(=O)C1O)C2(C)C31CO1 (stereo not drawn)?
**A.** inhibition [1]: 98.8% (active); inhibition [2]: 97.3% (active); inhibition [3]: 97.2% (active); inhibition [4]: 97.1% (active); inhibition [7]: 80.4% (active); inhibition [8]: 75.2% (active)

**Q.** With C=C1C(=O)O[C@@H]2C[C@@H](C)[C@@H]3C=CC(=O)[C@@]3(C)[C@@H](OC(=O)CC(=O)O[C@H]3[C@@H]4C(=C)C(=O)O[C@@H]4C[C@@H](C)[C@@H]4C=CC(=O)[C@]43C)[C@H]12 as the molecule, how does the inhibition [1] read?
**A.** 97.5% (active)

**Q.** What about the inhibition [2] of the same molecule?
**A.** 96% (active)

**Q.** What about the inhibition [3] of the same molecule?
**A.** 91.3% (active)

**Q.** What about the inhibition [4] of the same molecule?
**A.** 95.7% (active)

**Q.** And the inhibition [9]?
**A.** 94.5% (active)

**Q.** And the inhibition [5]?
**A.** 106% (active)

**Q.** And the inhibition [6]?
**A.** 97.1% (active)

**Q.** What about the inhibition [10] of the same molecule?
**A.** 94.5% (active)

**Q.** What about the inhibition [7] of the same molecule?
**A.** 96% (active)

**Q.** And the inhibition [8]?
**A.** 99% (active)

**Q.** With CCN1CCN(c2ncnc3ccc(Br)cc23)CC1 as the molecule, how does the inhibition [1] read?
**A.** 56.6% (active)

**Q.** And the inhibition [2]?
**A.** 54.3% (active)

**Q.** And the inhibition [3]?
**A.** 72.2% (active)

**Q.** What about the inhibition [4] of the same molecule?
**A.** 44.9% (active)

**Q.** And the inhibition [7]?
**A.** 2.45%

**Q.** And the inhibition [8]?
**A.** 36.7%

**Q.** What does the source list for CC(=O)OC[C@]12CCC(C)=C[C@H]1O[C@@H]1[C@H](O)[C@@H](OC(C)=O)[C@@]2(C)[C@]12CO2?
**A.** inhibition [1]: 98.8% (active); inhibition [2]: 97.9% (active); inhibition [3]: 98% (active); inhibition [4]: 97.8% (active); inhibition [9]: 96% (active); inhibition [5]: 109% (active); inhibition [6]: 98% (active); inhibition [10]: 97.1% (active); inhibition [7]: 78.3% (active); inhibition [8]: 73% (active)

**Q.** With COc1ccc(-n2nnnc2C(c2ccccc2)N2CCC(n3c(=O)[nH]c4ccccc43)CC2)cc1 (stereo not drawn) as the molecule, how does the inhibition [3] read?
**A.** -22.4%

**Q.** And the inhibition [4]?
**A.** 5.11%

**Q.** For C[C@H]1CCC/C=C/[C@@H]2C[C@H](O)C[C@H]2[C@@H](O)/C=C/C(=O)O1, which inhibition [1] is on record?
**A.** 64.3% (active)

**Q.** What about the inhibition [2] of the same molecule?
**A.** 77.3% (active)

**Q.** And the inhibition [9]?
**A.** 81.5% (active)

**Q.** And the inhibition [5]?
**A.** 85.4% (active)

**Q.** What about the inhibition [6] of the same molecule?
**A.** 80% (active)

**Q.** And the inhibition [10]?
**A.** 74.8% (active)

**Q.** What does the source list for COc1cc2nc(CN3CC=C(c4ccccc4)CC3)[nH]c(=O)c2cc1OC?
**A.** inhibition [1]: 37.9%; inhibition [2]: 39.7% (active); inhibition [9]: 72.7% (active); inhibition [5]: 97.1% (active); inhibition [6]: 77.1% (active); inhibition [10]: 73.8% (active); inhibition [7]: -4.49%; inhibition [8]: 24.4%

**Q.** For COc1ccc(CN2Cc3cnnn3-c3ccccc3C2C#N)cc1 (stereo not drawn), which inhibition [1] is on record?
**A.** 62.8% (active)

**Q.** What about the inhibition [2] of the same molecule?
**A.** 56.2% (active)

**Q.** What about the inhibition [7] of the same molecule?
**A.** 51.6% (active)

**Q.** And the inhibition [8]?
**A.** 49.8% (active)

**Q.** For CC1CCC/C=C/C2CC(O)CC2C(O)/C=C/C(=O)O1 (stereo not drawn), which inhibition [1] is on record?
**A.** 64.7% (active)

**Q.** What about the inhibition [2] of the same molecule?
**A.** 75% (active)

**Q.** What about the inhibition [9] of the same molecule?
**A.** 78.9% (active)

**Q.** What about the inhibition [5] of the same molecule?
**A.** 86.7% (active)

**Q.** And the inhibition [6]?
**A.** 80.8% (active)

**Q.** And the inhibition [10]?
**A.** 74.8% (active)

**Q.** Which results are given for CN1CCN(c2cc(N3CCCCCC3)c(F)cc2[N+](=O)[O-])CC1?
**A.** inhibition [3]: -15.1%; inhibition [4]: -7.21%

**Q.** What does the source list for C[C@H]1CCC/C=C/[C@@H]2C[C@H](O)C[C@H]2[C@H](O)/C=C/C(=O)O1?
**A.** inhibition [1]: 70% (active) and 66.5% (active); inhibition [2]: 76.2% (active) and 77.2% (active); inhibition [9]: 77.6% (active) and 82% (active); inhibition [5]: 82.1% (active) and 88.7% (active); inhibition [6]: 75% (active) and 80.4% (active); inhibition [10]: 78.7% (active) and 78.3% (active)

**Q.** With COC(=O)C1=C(c2ccc(-c3ccccc3)c(F)c2)C[C@@H]2CC[C@H]1N2C(=O)N1CCOCC1 as the molecule, how does the inhibition [3] read?
**A.** 2.48%

**Q.** And the inhibition [4]?
**A.** 25.3%

**Q.** For CNC(=O)c1cccn(Cc2ccc(C(F)(F)F)cc2)c1=O, which inhibition [1] is on record?
**A.** 30.3%

**Q.** And the inhibition [2]?
**A.** -34.3%

**Q.** What about the inhibition [9] of the same molecule?
**A.** 47.7% (active)

**Q.** What about the inhibition [5] of the same molecule?
**A.** 65.9% (active)

**Q.** What about the inhibition [6] of the same molecule?
**A.** 54.3% (active)

**Q.** What about the inhibition [10] of the same molecule?
**A.** -78.8%
